Experimental data published in PubChem BioAssay (Tox21).
Where “and” joins values, the source holds several entries; their conditions need not be identical. Equal entries are not always repeated. Results filed as inconclusive are left out. More than one record can exist for a structure, and the calls need not agree. Calls of active or inactive are those of the source. Unless noted, the call rests on the fitted dose curve.

Key:
[1] = Nuclear factor erythroid 2-related factor 2/antioxidant responsive element (Nrf2/ARE) small molecule agonists: qHTS cell viability counter screen in human keratinocytes (AID 1919968; active means well fitted curve in the direction sought with a large enough effect in the repeat runs; an effect the other way counts as inactive or inconclusive; further: nearly all actives have a fitted effect of over 55% in size; further: potency means the concentration at half of the fitted maximal effect)
In short: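 Viability counter-screen: KeratinoSens reporter cells, DMSO-delivered compounds, 23 h at 37 C, CellTiter-Fluor fluorescence.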

[2] = Nuclear factor erythroid 2-related factor 2/antioxidant responsive element (Nrf2/ARE) small molecule agonists: luciferase reporter gene qHTS assay in human keratinocytes (AID 1919969); further: nearly all actives have a fitted effect of over 35% in size; further: potency means the concentration at half of the fitted maximal effect
[3] = molecular target: Gonadotropin-releasing hormone receptor (Homo sapiens) (UniProt P30968); assay: Human gonadotropin-releasing hormone receptor (GnRHR) small molecule agonists, calcium flux assay in GnRHR-HEK293 cells (AID 1920063); further: nearly all actives have a fitted effect of over 35% in size; further: potency means the concentration at half of the fitted maximal effect
Gonadotropin-releasing hormone receptor (Homo sapiens), sequence (P30968 whole entry, looked up): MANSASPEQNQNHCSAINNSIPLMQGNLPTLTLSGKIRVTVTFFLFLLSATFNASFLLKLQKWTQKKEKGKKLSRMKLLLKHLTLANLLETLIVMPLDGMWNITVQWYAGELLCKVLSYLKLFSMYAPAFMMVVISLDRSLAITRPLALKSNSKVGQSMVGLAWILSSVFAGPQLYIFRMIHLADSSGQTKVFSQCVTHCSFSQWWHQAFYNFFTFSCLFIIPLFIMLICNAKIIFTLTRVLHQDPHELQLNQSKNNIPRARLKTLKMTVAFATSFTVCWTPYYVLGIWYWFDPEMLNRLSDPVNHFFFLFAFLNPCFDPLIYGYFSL
In short: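 Tox21-format agonist screen using human GnRHR-expressing HEK293 cells and a fluorescent calcium dye; kinetic 3-min fluorescence reading after compound addition, 15-point concentration series run in triplicate.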

[4] = molecular target: KiSS-1 receptor (Homo sapiens) (UniProt Q969F8); assay: Human kisspeptin (KISS1R) small molecule agonists, calcium flux assay in KISS1R-HEK293 cells (AID 1920064; active means well fitted curve in the direction sought with a large enough effect in the repeat runs; an effect the other way counts as inactive or inconclusive)
KiSS-1 receptor (Homo sapiens), sequence (Q969F8 whole entry, looked up): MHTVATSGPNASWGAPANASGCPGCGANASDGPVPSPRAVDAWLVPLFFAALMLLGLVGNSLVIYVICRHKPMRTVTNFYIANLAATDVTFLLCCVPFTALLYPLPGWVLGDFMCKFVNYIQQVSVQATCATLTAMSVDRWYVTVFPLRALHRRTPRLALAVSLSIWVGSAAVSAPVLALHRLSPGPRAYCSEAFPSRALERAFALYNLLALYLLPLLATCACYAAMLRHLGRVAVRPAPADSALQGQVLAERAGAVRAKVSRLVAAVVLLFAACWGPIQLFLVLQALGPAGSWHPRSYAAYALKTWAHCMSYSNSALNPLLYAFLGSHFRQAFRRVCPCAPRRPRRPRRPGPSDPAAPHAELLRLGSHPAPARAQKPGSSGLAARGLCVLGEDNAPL
In short: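 Intracellular calcium mobilization in KISS1R-HEK293 cells was recorded by fluorescence (Ex/Em 480/540) for 3 min following compound addition to cells pre-loaded 1 h with calcium dye.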

[5] = p53 small molecule agonists, cell-based qHTS assay with rat liver microsomes (AID 1963578)
In short: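 Quantitative HTS of the Tox21 10K library: p53RE-bla cells, rat liver microsomes plus NADPH at 0.5 mg/mL final each, 16 h at 37 C, beta-lactamase fluorescence detection.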

[6] = p53 small molecule agonists, cell-based qHTS assay with rat liver microsomes: qHTS cell viability counter screen (AID 1963580); further: nearly all actives have a fitted effect of over 45% in size; further: potency means the concentration at half of the fitted maximal effect
In short: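 HCT-116 p53RE-bla, 4,000 cells/well, 5 h pre-incubation; cpd + rat liver microsomes 0.5 mg/mL + NADPH 0.5 mg/mL (final); 16 h, 37 C; CellTiter-Glo, 30 min RT; luminescence.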

[7] = p53 small molecule agonists, cell-based qHTS assay: qHTS cell viability counter screen (AID 1963581); further: nearly all actives have a fitted effect of over 45% in size; further: potency means the concentration at half of the fitted maximal effect
In short: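 Compounds are pinned onto HCT-116 p53RE-bla cells and left 16 h at 37 C. Following the reporter FRET read, ATP is quantified by CellTiter-Glo luminescence after 30 min at room temperature.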

[8] = p53 small molecule agonists, cell-based qHTS assay (AID 1963582; active means well fitted activation curve with a large enough effect in the signal ratio in the repeat runs, not every such curve was filed as active; the % refers to the signal ratio)
In short: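 Agonist activity was scored from beta-lactamase FRET fluorescence in p53RE-bla cells treated 16 h at 37 C with compounds in DMSO, substrate incubation being 2 h at room temperature.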

[9] = molecular target: 5-hydroxytryptamine receptor 2A (Homo sapiens) (UniProt P28223); assay: 5-hydroxytryptamine receptor 2A (HTR2A) small molecule antagonists, cell-based qHTS assay (AID 1963586); further: nearly all actives have a fitted effect of over 45% in size; further: potency means the concentration at half of the fitted maximal effect
5-hydroxytryptamine receptor 2A (Homo sapiens), sequence (P28223 whole entry, looked up): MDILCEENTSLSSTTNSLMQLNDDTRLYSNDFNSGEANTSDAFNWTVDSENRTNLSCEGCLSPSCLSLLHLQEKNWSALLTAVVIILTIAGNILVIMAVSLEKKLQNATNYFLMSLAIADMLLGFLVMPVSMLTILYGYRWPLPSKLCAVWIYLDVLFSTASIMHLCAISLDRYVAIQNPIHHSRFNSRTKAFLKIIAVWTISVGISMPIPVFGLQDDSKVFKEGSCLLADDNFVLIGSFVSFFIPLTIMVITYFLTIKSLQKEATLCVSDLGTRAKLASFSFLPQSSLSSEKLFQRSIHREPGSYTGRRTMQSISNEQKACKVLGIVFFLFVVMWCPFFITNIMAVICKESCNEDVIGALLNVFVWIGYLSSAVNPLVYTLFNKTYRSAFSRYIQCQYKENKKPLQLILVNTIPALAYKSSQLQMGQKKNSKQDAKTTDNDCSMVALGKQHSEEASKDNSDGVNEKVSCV
In short: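 Antagonist-mode intracellular calcium assay: DOI (4 nM) added after 5 min compound pre-incubation at room temperature to dye-loaded HTR2A-CHO cells. Fluorescence followed for 3 min, sampled every second.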

[10] = molecular target: 5-hydroxytryptamine receptor 2A (Homo sapiens) (UniProt P28223); assay: 5-hydroxytryptamine receptor 2A (HTR2A) small molecule agonists, cell-based qHTS assay (AID 1963587); further: nearly all actives have a fitted effect of over 30% in size; further: potency means the concentration at half of the fitted maximal effect
In short: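 Kinetic calcium-flux fluorescence (2 min, 1 sec intervals) after compound addition in agonist mode. HTR2A-CHO cells were cultured 18 h, then dye-loaded 1 h at 37 C.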

[11] = molecular target: Muscarinic acetylcholine receptor M1 (Homo sapiens) (UniProt P11229); assay: Cholinergic receptor muscarinic 1 (CHRM1) small molecule antagonists, cell-based qHTS assay (AID 1963588); further: nearly all actives have a fitted effect of over 40% in size
Muscarinic acetylcholine receptor M1 (Homo sapiens), sequence (P11229 whole entry, looked up): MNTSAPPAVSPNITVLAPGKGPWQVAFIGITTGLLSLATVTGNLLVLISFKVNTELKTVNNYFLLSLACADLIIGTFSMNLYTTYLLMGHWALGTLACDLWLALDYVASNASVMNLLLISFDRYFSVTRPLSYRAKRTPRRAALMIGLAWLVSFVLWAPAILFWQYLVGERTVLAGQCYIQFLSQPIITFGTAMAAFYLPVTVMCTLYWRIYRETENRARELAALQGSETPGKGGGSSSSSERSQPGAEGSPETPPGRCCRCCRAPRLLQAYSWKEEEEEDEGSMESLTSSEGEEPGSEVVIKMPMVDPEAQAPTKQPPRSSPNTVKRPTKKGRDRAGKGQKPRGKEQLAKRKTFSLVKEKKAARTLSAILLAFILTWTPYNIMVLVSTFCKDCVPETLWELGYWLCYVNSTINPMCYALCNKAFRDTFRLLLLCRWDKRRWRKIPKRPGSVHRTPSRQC
In short: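 CHRM1-CHO calcium-flux assay, antagonist mode. Cells were seeded 18 h, dye-loaded 1 h at 37 C and given compound for 5 min at RT, then acetylcholine was added at 50nM. FDSS fluorescence was read 3 min; 15 concentrations, three runs.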

[12] = molecular target: Muscarinic acetylcholine receptor M1 (Homo sapiens) (UniProt P11229); assay: Cholinergic receptor muscarinic 1 (CHRM1) small molecule agonists, cell-based qHTS assay (AID 1963589); further: nearly all actives have a fitted effect of over 35% in size
In short: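 Stable CHRM1-CHO cells (human receptor) were incubated 18 h, dye-loaded for 1 h at 37 C and exposed to test compounds for agonist activity, with calcium-dependent fluorescence followed kinetically.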

[13] = cAMP Responsive Elements (CRE) small molecule antagonists, cell-based qHTS assay (AID 1963591; active means well fitted inhibition curve with a large enough effect in the signal ratio in the repeat runs, not every such curve was filed as active; the % refers to the signal ratio)
In short: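 qHTS in CRE-bla HEK 293T cells: compound in DMSO, then 0.25 uM NKH477 (final), 3 h at 37 °C/5% CO2; beta-lactamase FRET read-out after 2 h substrate incubation.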

[14] = molecular target: Beta-2 adrenergic receptor (Homo sapiens) (UniProt P07550); assay: Adrenergic beta2 receptor (ADRB2) small molecule antagonists, cell-based qHTS assay (AID 1963592); further: series mostly up to about 92 µM; nearly all actives have a fitted effect of over 50% in size
Beta-2 adrenergic receptor (Homo sapiens), sequence (P07550 whole entry, looked up): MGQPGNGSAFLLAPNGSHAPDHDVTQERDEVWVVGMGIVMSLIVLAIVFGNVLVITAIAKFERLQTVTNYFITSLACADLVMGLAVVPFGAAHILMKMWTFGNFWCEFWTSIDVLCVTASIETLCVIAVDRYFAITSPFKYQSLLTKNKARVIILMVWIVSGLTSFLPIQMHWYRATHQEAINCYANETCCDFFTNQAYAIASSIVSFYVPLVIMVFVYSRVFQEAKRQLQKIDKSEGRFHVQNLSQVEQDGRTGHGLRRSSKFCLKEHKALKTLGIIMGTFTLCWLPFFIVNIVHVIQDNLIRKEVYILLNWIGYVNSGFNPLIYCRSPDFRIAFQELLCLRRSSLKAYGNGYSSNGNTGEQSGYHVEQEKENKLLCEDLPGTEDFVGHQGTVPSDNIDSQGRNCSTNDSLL
In short: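 Cells (CHO, stable ADRB2 overexpression) incubated 18-20hr at 37C; compounds added from DMSO; agonist mix (1nM isoproterenol, 100uM IBMX, 25uM Ro-20-1724) added; 0.5hr RT; d2-cAMP and anti-cAMP-cryptate added; 1hr RT; 665/615 nm read.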

[15] = molecular target: D(2) dopamine receptor (Homo sapiens) (UniProt P14416); assay: Dopamine D2 receptor (DRD2) small molecule agonists, cell-based qHTS assay (AID 1963594); further: nearly all actives have a fitted effect of over 35% in size
D(2) dopamine receptor (Homo sapiens), sequence (P14416 whole entry, looked up): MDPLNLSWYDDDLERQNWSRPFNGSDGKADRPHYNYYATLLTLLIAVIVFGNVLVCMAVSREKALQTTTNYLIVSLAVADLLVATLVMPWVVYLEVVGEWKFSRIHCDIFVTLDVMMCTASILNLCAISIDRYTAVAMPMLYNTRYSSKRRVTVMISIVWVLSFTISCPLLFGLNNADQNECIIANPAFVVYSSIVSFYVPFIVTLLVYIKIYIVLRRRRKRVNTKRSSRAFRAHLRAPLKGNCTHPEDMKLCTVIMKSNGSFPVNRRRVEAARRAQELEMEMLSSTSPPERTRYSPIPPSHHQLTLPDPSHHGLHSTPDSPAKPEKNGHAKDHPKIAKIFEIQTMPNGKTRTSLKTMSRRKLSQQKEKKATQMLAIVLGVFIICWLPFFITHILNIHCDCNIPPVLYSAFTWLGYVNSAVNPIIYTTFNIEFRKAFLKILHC
In short: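 cAMP accumulation in DRD2-HEK293 cells measured by HTRF after 1 h detection; compounds added 10 min before NKH477 (200nM […]) forskolin-analogue stimulation, 30 min at room temperature, with Ro20-1724 present at 0.1 mM final.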

[16] = p53 small molecule agonists, cell-based qHTS assay with human liver microsomes: qHTS cell viability counter screen (AID 1963579); further: nearly all actives have a fitted effect of over 45% in size; further: potency means the concentration at half of the fitted maximal effect
In short: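 Viability of p53RE-bla cells is measured as CellTiter-Glo luminescence following a 16 h, 37 C incubation with compound, liver microsomes from human donors and NADPH.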

[17] = cAMP Responsive Elements (CRE) small molecule agonists, cell-based qHTS assay (AID 1963590)
In short: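 FRET-based beta-lactamase readout (LiveBLAzer B/G, 2 h RT) quantified CRE activation in HEK 293T CRE-bla cells after 3 h treatment with DMSO-dissolved compounds.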

[18] = molecular target: Beta-2 adrenergic receptor (Homo sapiens) (UniProt P07550); assay: Adrenergic beta2 receptor (ADRB2) small molecule agonists, cell-based qHTS assay (AID 1963593);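 further: CHO cells stably overexpressing human ADRB2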
In short: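 CHO cells stably over-expressing ADRB2 were plated overnight at 37C, then dosed with compounds plus a stimulation mix containing 100uM IBMX and 25uM Ro-20-1724 for 0.5hr at room temperature. cAMP was measured by HTRF competition, 1hr.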

[19] = molecular target: D(2) dopamine receptor (Homo sapiens) (UniProt P14416); assay: Dopamine D2 receptor (DRD2) small molecule antagonists, cell-based qHTS assay (AID 1963595; active means well fitted inhibition curve with a large enough effect in the signal ratio in the repeat runs, with a control signal flat; the % refers to the signal ratio; further: potency means the concentration at half of the fitted maximal effect)
In short: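 HEK293 cells stably expressing DRD2, preincubated with 0.1 mM Ro20-1724 and compounds 10 min, were stimulated with 200 nM NKH477 plus 12 nM quinpirole for 30 min at room temperature; cAMP measured by HTRF (665/620 nm).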

Measured: Potency

O=P(OCCCl)(OCCCl)OCCCl
inactive: [1] | [2] | [3] | [4] | [5] | [6] | [7] | [8] | [9] | [10] | [11] | [12] | [13] | [14] | [15]

CSc1nc(NC(C)C)nc(NC(C)C)n1
inactive: [1] | [2] | [3] | [4] | [5] | [16] | [6] | [8] | [9] | [10] | [11] | [12] | [17] | [13] | [14] | [18] | [15] | [19]

Nc1cnn(-c2ccccc2)c(=O)c1Cl
inactive: [1] | [2] | [3] | [4] | [5] | [16] | [6] | [7] | [8] | [9] | [10] | [11] | [12] | [17] | [13] | [14] | [15] | [19]

CC(C)(C)C(=O)Cl
inactive: [1] | [2] | [3] | [4] | [5] | [16] | [6] | [7] | [8] | [9] | [10] | [12] | [17] | [13] | [14] | [15] | [19]

Cc1nn(-c2cc(NS(C)(=O)=O)c(Cl)cc2Cl)c(=O)n1C(F)F
inactive: [1] | [2] | [3] | [4] | [5] | [16] | [6] | [8] | [9] | [10] | [11] | [12] | [17] | [13] | [14] | [18] | [15] | [19]

O=c1oc2ccccc2c(O)c1C(CC(O)c1ccc(-c2ccc(Br)cc2)cc1)c1ccccc1 (stereo unspecified)
active: [7] 19.3 µM
inactive: [1] | [2] | [3] | [4] | [5] | [16] | [9] | [10] | [12] | [14] | [18] | [15]

OCC(O)CCl (stereo unspecified)
inactive: [1] | [2] | [3] | [4] | [5] | [16] | [6] | [7] | [8] | [9] | [10] | [11] | [12] | [17] | [13] | [14] | [15] | [19]

CCc1cc(C)cc(CC)c1-c1c(OC(=O)C(C)(C)C)n2n(c1=O)CCOCC2
inactive: [1] | [2] | [3] | [4] | [5] | [6] | [7] | [8] | [9] | [10] | [11] | [12] | [17] | [13] | [14] | [15] | [19]

CCC(=O)c1ccccc1
inactive: [1] | [2] | [3] | [4] | [5] | [16] | [7] | [8] | [9] | [10] | [12] | [17] | [13] | [14] | [18] | [15] | [19]

CCC12COCN1COC2
inactive: [1] | [2] | [3] | [4] | [5] | [16] | [6] | [7] | [8] | [9] | [10] | [11] | [12] | [17] | [13] | [14] | [15] | [19]

CC(C)OC(=S)S
active: [1] 30.6 µM | [2] 15.4 µM
inactive: [3] | [4] | [5] | [16] | [6] | [7] | [9] | [10] | [11] | [12] | [17] | [13] | [14] | [15] | [19]

CC(=[OH+])/C=C(/C)[O-].CC(=[OH+])/C=C(\C)[O-].CC(=[OH+])/C=C(\C)[O-].[Al]
inactive: [1] | [2] | [3] | [4] | [5] | [16] | [6] | [7] | [8] | [10] | [11] | [12] | [17] | [13] | [14] | [15]

C[N+](C)(C)CC(=O)O
inactive: [1] | [2] | [3] | [4] | [16] | [6] | [7] | [9] | [10] | [11] | [12] | [17] | [13] | [14] | [18]

Nc1ccc(-c2ccc(N)c(Cl)c2)cc1Cl
inactive: [1] | [2] | [3] | [4] | [5] | [16] | [6] | [7] | [10] | [11] | [12] | [17] | [13] | [14] | [15] | [19]
active: [9] 21.2 µM and 17.5 µM and 29.8 µM

Cc1cc(-c2ccc(N)c(C)c2)ccc1N
inactive: [1] | [2] | [3] | [4] | [5] | [6] | [7] | [8] | [9] | [10] | [12] | [17] | [13] | [15] | [19]
inactive and 4.07 µM (active): [16]

C[C@]12CCC(=O)C=C1CC[C@@H]1[C@@H]2CC[C@@]2(C)[C@H]1CC[C@]2(C)O
inactive: [1] | [2] | [3] | [4] | [5] | [16] | [6] | [7] | [8] | [17] | [14] | [18] | [15] | [19]

N#CSCSC#N
inactive: [4] | [5] | [9] | [15]
active: [1] 14 µM and 21.5 µM | [2] 15.2 µM | [3] 39.8 µM | [16] 26.3 µM | [6] 37.2 µM | [7] 46.8 µM | [10] 50.1 µM and 48.5 µM | [19] 27.9 µM and 27 µM
